From PubChem BioAssay
Pf Dd2 growth: inhibitors of Plasmodium falciparum Dd2 growth | P. falciparum Dd2 growth, SYBR Green, 72 h | Potency, µM (series often up to 28.9 µM), for the others: at the top dose activity, negative = inhibition, usual class: inhibitors | 120,000 compounds, 4.3% hits | AID 1347417; active = well fitted inhibition curve with a large enough effect;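 also: plate controls were DMSO vehicle for no effect and reference drug for full effect; nearly all actives have a fitted effect of over 65% in size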
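Readout: SYBR Green fluorescence, 485 nm excitation, 535 nm emission, after ~16 h lysis at 37C. Before that, Dd2-infected red cells (2.5% hematocrit) grew 72 h with compound, 29 uM top final concentration.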
* marks the source's active call; other numbers are inactive results; i = inactive; [ ] = remark or other dose. The entries come from a sample that favours hits as a whole. Potency is read from the fitted curve at half-maximal effect.

SMILES	Pf Dd2 growth
O=C(Cc1ccc(Cl)cc1)N1CCN(c2nnc3ccccn23)CC1	i
O=C(CN1C(=O)C(c2ccccc2)=NC12CCCC2)NC1CCCC1	-1.1%
CCc1nc2c(c(-c3ccc(Cl)cc3)n1)CN(C(=O)COC)CC2	1.9%
CCS(=O)(=O)N1CC[C@H]2C(=O)NCCCCCCN(Cc3ccncc3)[C@@H]2C1	16.2%
CC(C)NC(=O)c1nc(-c2cccc(C(F)(F)F)c2)c2cnccn12	1.78µM*
CC(C)NC(=O)c1cc(-c2cccc(C(F)(F)F)c2)c2nncn2n1	4.2%
O=C(CNC(=O)c1cnccn1)NC1CCCc2c1[nH]c1c(Cl)cccc21 (centres undefined)	-6.1%
COc1cccc(Cn2nnc(C(=O)Nc3cc(C)ccc3C)c2N)c1	-32.2%
CCN(CC)Cc1nc(C2(O)CCN(Cc3ccccc3)CC2)cs1	-15.6%[44.1 µM]
COc1ccc(C2Nc3ccccc3-c3cc(C)nn32)c(OC)c1 (centres undefined)	-1.5%
O=C1NCCCCCCN(Cc2cccc(F)c2)[C@H]2C[C@H](C(=O)N3CCc4ccccc4C3)C[C@@H]12	3.55µM*
COc1ccc(C2Cn3nnc(-c4nc(-c5ccc(C)cc5)no4)c3CO2)cc1 (centres undefined)	i
COCc1noc(CCNC(=O)c2cc(S(N)(=O)=O)ccc2F)n1	5.0%
Cc1cccc(OC[C@H]2C[C@@H](NCc3ccc(C)o3)[C@H](O)[C@@H]2O)n1	i
Cc1ccc(-c2noc([C@@H]3CCCN3C(=O)Cc3ccccc3Cl)n2)cc1	i
O=C(COc1ccccc1)N1CC[C@H]2CC(=O)N(c3ccccc3)CC[C@H]2C1	-8.0%[44.1 µM]
COc1ccc(Cn2cc(C(=O)c3ccc(OC)cc3)c(=O)c3cc4c(cc32)OCCO4)cc1	8.91µM*
COc1ccc(C(C)=O)cc1CSc1nc(NCc2ccc(Cl)cc2)c2ccccc2n1	i
CCc1cccc(C)c1Nc1c(-c2ccc(N(C)C)cc2)nc2cnccn12	-22.0%
CCN1C(=O)C2CC3(CCN(C(=O)c4c(C)noc4C)CC3)CN2C1=O (centres undefined)	12.3%
O=C(c1ccc(Cl)nc1)N1CCn2c(nn(-c3ccc([N+](=O)[O-])cc3)c2=O)C1	-5.2%
Cc1ccc(NC(=O)CSc2nc(-c3ccco3)cc(C(F)(F)F)n2)cc1C	-28.8%
CC(C)CCNC(=O)c1ccc(-c2nnc3ccc(NC(=O)C4CCC4)cn23)cc1	2.82µM*
Cc1noc(-c2cccc(OC3CN(C(=O)NC4CCCC4)C3)c2)n1	i[5.79 µM]
COc1ccc(C2Cn3cnc(-c4nc(-c5ccc(OC(C)C)cc5)no4)c3CO2)cc1 (centres undefined)	11.2µM*
SMILES	Pf Dd2 growth
COc1ccc(CN2CCN(Cc3cc(=O)oc4cc(C)ccc34)CC2)c(OC)c1OC	-6.2%
COc1ccc(-c2noc([C@@H]3Cc4nc[nH]c4CN3C(=O)CCC(=O)O)n2)cc1	-12.9%[44.1 µM]
O=C1CO[C@H]2CCN(Cc3cccc(OC(F)(F)F)c3)CC[C@@H]2N1Cc1c[nH]c2ccccc12	7.94µM*
COC(=O)CNC(=O)c1nc(-c2ccc(Cl)cc2)c2ccccn12	-4.5%[44.1 µM]
Cc1cc2cc(-c3c(C)noc3C)nc(NC3CCN(C)CC3)c2o1	10µM*
CSCc1ccc(C(=O)N2CCOCC(O)(CN3CCCC3)C2)o1 (centres undefined)	-24.1%
Cc1ccc(C(=O)N2CCC3(CCCCO3)CC2)cn1	21.6%
CN1C(=O)COC[C@@H]1[C@H](O)c1ccc(NC(=O)c2cnccn2)cc1	-16.0%[44.1 µM]
COc1ccc(OC)c(S(=O)(=O)N2CCCC(Cn3c(C)nc4cccnc43)C2)c1 (centres undefined)	i
COc1ccc(Nc2nnc(-c3ccc(C)c(S(=O)(=O)NCc4nc5ccccc5[nH]4)c3)c3ccccc23)cc1	74.8%
CNC(=O)C1(NC(=O)c2ccc(CCC(C)(C)O)cc2)CCCCC1	-7.1%
CCCC(=O)N1CCC2(CC1)SCC(=O)N2c1ccc(Cl)cc1	-4.0%
O=C1c2oc3ccccc3c(=O)c2C(c2cccc(O)c2)N1Cc1ccc(F)cc1 (centres undefined)	14.1µM*
Cc1cc(Cn2cc3c4c(cccc42)[C@H](CC(C)C)N[C@H](C(=O)NCc2ccc(C)o2)C3)no1	12.6µM*
CC1=NOC2(CCN(Cc3ccccc3)CC2)C1	-10.7%[44.1 µM]
CCc1ccc(CNC(=O)c2ccc3c(c2)c(C)c(C)n3Cc2ccccc2)cc1	24.2%
Cc1ccc(Cn2cc(S(=O)(=O)c3cccc(Cl)c3)c(=O)c3cc(F)c(N4CCOCC4)cc32)cc1	20.8%
CC(C)C[C@@H]1N[C@H](C(=O)NCC2CC2)Cc2cn(Cc3nccn3C)c3cccc1c23	-17.6%[44.1 µM]
CC(=O)Nc1ccc(S(=O)(=O)N2C[C@@H]3C[C@H](C2)c2ccc(-c4ccc5ccccc5c4)c(=O)n2C3)cc1	-27.2%
C=CCOc1cccc(-c2nnc(CCC(=O)NC(C)CC)c(=O)[nH]2)c1 (centres undefined)	i
